# Laboratory results from PubChem BioAssay.
# For some of these results: Results with a measured potency or affinity are listed apart. Activity calls are given as the source filed them.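 The calls were made as follows, unless noted: active = primary screen hit whose fluorescence ratio, in both repeats, exceeds the weak agonist control mean by 3 SD; inactive = the rest.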
# Columns and labels:
# [1] = system: TRPC4 beta (transient receptor potential cation channel C4), mouse; experiment: activators of mouse TRPC4 channel, confirmation, cell-based, Fluo4 calcium, HEK293 TRPC4beta/mu-opioid, duplicates, 10 µM (AID 2426;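 active = fluorescence ratio normalized to control raised more than 50% in primary screen plus both repeat runs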); conditions: Fluo4 calcium fluorescence, at 10 µM; stronger effect = higher value
# [2] = system: transient receptor potential cation channel C4 beta (TRPC4), mouse; experiment: activators of mouse TRPC4 channel, confirmation, cell-based, second round, Fluo4, HEK293 TRPC4beta/mu-opioid, 1 µM (AID 2461;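 active = primary screen active and over 50% activation in each of two duplicate runs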); conditions: Fluo4 calcium fluorescence, at 1 µM; stronger effect = higher value
# [3] = system: TRPC4 (transient receptor potential cation channel C4 beta), mouse; experiment: positive allosteric modulators of mouse TRPC4, confirmation, cell-based, second round, Fluo-4, HEK293 TRPC4beta/mu-opioid, 1 µM (AID 2554); conditions: DAMGO EC20, Fluo-4 calcium flux, at 1 µM; stronger effect = higher value
# [4] = system: TRPC4 beta (transient receptor potential cation channel C4), mouse; experiment: positive allosteric modulators of mouse TRPC4, confirmation, cell-based, Fluo-4, HEK293 TRPC4beta/mu-opioid (AID 2555;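 active = primary screen hit whose calcium fluorescence ratio, in both repeats, exceeds the weak agonist control mean by 3 SD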); conditions: DAMGO EC20, Fluo-4 calcium flux, at 10 µM; stronger effect = higher value
# [5] = target: Short transient receptor potential channel 4 (Mus musculus) (UniProt Q9QUQ5); experiment: inhibitors of mouse TRPC4 channel, confirmation, cell-based, Fluo4, HEK293 TRPC4beta/mu-opioid (AID 2636;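 active = calcium signal cut by more than 3 SD below the full-agonist control yet still positive, in both repeats and the earlier primary screen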); conditions: DAMGO, Fluo4 calcium flux, at 10 µM; stronger effect = higher value
# Chain of Short transient receptor potential channel 4 (Mus musculus) (Q9QUQ5 whole entry, looked up): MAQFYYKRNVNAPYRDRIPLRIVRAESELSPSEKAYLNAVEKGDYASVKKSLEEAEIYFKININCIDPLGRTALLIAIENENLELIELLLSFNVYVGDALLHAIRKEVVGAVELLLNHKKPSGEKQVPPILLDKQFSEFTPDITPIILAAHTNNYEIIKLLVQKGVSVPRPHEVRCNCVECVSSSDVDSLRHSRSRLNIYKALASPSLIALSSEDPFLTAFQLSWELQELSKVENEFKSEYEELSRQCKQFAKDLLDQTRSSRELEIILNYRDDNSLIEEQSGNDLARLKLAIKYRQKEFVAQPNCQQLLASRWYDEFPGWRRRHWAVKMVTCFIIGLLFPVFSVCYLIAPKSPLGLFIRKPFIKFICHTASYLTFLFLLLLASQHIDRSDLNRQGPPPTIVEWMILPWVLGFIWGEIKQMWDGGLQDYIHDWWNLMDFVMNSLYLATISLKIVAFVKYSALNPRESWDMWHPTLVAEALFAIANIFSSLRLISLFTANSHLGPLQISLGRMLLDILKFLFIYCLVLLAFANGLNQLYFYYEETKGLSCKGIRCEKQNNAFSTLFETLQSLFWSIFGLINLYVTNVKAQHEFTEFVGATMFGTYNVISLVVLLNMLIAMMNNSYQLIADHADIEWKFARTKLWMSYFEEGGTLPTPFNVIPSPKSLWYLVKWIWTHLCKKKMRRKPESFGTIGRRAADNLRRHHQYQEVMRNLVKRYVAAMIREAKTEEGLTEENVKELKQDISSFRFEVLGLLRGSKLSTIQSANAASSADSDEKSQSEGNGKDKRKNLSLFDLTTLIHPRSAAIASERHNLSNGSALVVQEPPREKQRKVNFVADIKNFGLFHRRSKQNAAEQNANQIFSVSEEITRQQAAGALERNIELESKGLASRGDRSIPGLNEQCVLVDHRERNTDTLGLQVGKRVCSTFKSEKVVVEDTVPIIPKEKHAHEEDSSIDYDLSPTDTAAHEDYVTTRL
# [6] = target: Short transient receptor potential channel 4 (Mus musculus) (UniProt Q9QUQ5); experiment: inhibitors of mouse TRPC4 channel, confirmation, cell-based, second round, Fluo4, HEK293 TRPC4beta/mu-opioid, 1 µM (AID 2637;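 active = calcium signal ratio cut to more than 3 SD under the fully stimulated control mean yet still positive, in both repeats and the primary screen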;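 as to inhibition: percent of integrated ratio relative to wells lacking test compound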); conditions: Fluo4 calcium flux, DAMGO, at 1 µM; stronger effect = higher value
# [7] = target: Short transient receptor potential channel 4 (Mus musculus) (UniProt Q9QUQ5); experiment: mouse TRPC4 channel activators, dose response, cell-based, HEK293 TRPC4/mu-opioid, Fluo-4 calcium (AID 434937;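 active = primary screen activator hit with a dose response curve and TRPC4 channel activation at any tested dose; inactive = no activation, no dose response, or not a primary hit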)
# [8] = target: Short transient receptor potential channel 4 (Mus musculus) (UniProt Q9QUQ5); experiment: TRPC4 positive allosteric modulators, dose response, cell-based, HEK293 TRPC4/mu-opioid, Fluo-4 calcium, EC20 DAMGO (AID 434941;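 active = earlier screen potentiator hit that boosts the TRPC4 ion channel at some dose, with a dose response; inactive = no potentiation, no dose response, or not a prior hit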;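 also: calcium entry triggered by an EC20 dose of DAMGO at the co-expressed mu-opioid receptor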)
# [9] = target: Short transient receptor potential channel 6 (Mus musculus) (UniProt Q61143); experiment: inhibition of mouse TRPC6 channel, confirmation, selectivity assay for TRPC4 inhibitor project, cell-based, HEK293, membrane potential dye, duplicate (AID 434948;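 active = active in primary screen and both duplicates, each dropping signal beyond three positive-control SD with fluorescence still positive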); conditions: HEK293 TRPC6, membrane potential dye fluorescence, at 10 µM, stimulated with maximal-effect acetylcholine; stronger effect = higher value
# Chain of Short transient receptor potential channel 6 (Mus musculus) (Q61143 whole entry, looked up): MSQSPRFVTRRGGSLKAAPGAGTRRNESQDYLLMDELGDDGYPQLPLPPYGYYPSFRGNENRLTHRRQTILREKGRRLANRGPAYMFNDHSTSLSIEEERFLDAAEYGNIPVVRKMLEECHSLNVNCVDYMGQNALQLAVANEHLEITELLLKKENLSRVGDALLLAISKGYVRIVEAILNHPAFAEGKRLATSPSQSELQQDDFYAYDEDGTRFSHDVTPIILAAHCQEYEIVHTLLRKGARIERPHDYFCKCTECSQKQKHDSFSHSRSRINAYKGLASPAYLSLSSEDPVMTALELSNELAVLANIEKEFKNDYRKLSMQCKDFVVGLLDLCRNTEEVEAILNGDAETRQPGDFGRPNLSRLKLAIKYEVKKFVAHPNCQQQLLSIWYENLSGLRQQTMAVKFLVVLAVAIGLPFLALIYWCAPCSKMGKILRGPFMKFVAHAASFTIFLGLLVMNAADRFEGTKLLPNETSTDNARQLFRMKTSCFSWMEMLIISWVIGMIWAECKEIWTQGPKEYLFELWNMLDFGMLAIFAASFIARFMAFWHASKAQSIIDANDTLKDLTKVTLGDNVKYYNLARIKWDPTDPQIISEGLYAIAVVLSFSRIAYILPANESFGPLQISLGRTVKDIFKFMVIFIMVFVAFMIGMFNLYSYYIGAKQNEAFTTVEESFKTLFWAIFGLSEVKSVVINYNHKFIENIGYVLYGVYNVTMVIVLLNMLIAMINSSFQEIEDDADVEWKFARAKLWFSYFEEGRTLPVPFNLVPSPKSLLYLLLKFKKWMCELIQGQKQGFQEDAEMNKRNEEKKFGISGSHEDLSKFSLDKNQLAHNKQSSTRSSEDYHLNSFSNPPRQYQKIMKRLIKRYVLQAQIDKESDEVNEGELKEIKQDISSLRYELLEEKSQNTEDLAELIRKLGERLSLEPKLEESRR
# [10] = target: Short transient receptor potential channel 6 (Mus musculus) (UniProt Q61143); experiment: activation of mouse TRPC6 channel, confirmation, selectivity assay for TRPC4 activator project, cell-based, HEK293, membrane potential dye, duplicate (AID 434950;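 active = membrane potential signal rise above negative control mean plus 3 SD in both duplicates, also active in the earlier TRPC4 screen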); conditions: HEK293 TRPC6, membrane potential fluorescence, at 10 µM; stronger effect = higher value
# [11] = target: Short transient receptor potential channel 6 (Mus musculus) (UniProt Q61143); experiment: TRPC6 potentiation by TRPC4 potentiator hits, confirmation, selectivity assay for TRPC4 potentiator project, HEK293 cells, membrane potential dye, duplicate (AID 434952;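 active = compound raising the membrane signal above positive-control mean plus 3 SD in both repeats, and a primary screen hit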); conditions: HEK293 TRPC6, membrane potential dye fluorescence, at 10 µM, maximal acetylcholine added after compound; stronger effect = higher value
# [12] = target: Short transient receptor potential channel 4 (Mus musculus) (UniProt Q9QUQ5); experiment: calcium flux activators in TRPC4/5HT1a cells, counter-screen for TRPC4 activator project, cell-based, second counter screen, HEK293 TRPC4/5HT1a, Fluo-4 (AID 434977;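 active = calcium signal rise above buffer-control mean plus 5 SD in both duplicates, and also a hit in the primary screen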); conditions: Fluo-4 calcium flux, at 10 µM; stronger effect = higher value
# [13] = calcium flux inhibitors in TRPC4/5HT1a cells, confirmation, counter-screen for TRPC4 inhibitor project, cell-based, second counter screen, HEK293 TRPC4/5HT1a, Fluo-4 (AID 434978;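 active = primary screen active whose calcium signal fell more than 3 SD beyond the full-serotonin control mean in both duplicate plates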;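 as to outcome: serotonin given first at submaximal then at maximal dose after compound preincubation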); conditions: Fluo-4 calcium flux, at 10 µM, serotonin added to trigger calcium flux; stronger effect = higher value
# [14] = system: TRPC4 (mouse), co-expressed with 5HT1a in HEK293; experiment: calcium flux potentiators in TRPC4/5HT1a cells, confirmation, counter-screen for TRPC4 potentiator project, cell-based, second counter screen, HEK293 TRPC4/5HT1a, Fluo-4 (AID 434979;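 active = signal rise over 3 SD above mean of control wells given weak agonist, in both repeats and first screen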); conditions: Fluo-4 calcium flux, at 10 µM, serotonin added at its EC20 dose; stronger effect = higher value
# [15] = calcium flux activation in mu-opioid HEK293 cells, confirmation, counter-screen for TRPC4 activator project, cell-based, HEK293 mu-opioid receptor line (AID 449723;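 active = hit in primary screen, with calcium signal over 5 SD above buffer well mean in both duplicates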;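 also: counter screen cells carry the mu-opioid receptor alone and lack TRPC4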); conditions: Fluo-4 calcium fluorescence, at 10 µM; stronger effect = higher value
# [16] = calcium flux enhancement in mu-opioid HEK293 cells, confirmation, counter-screen for TRPC4 allosteric potentiator project, cell-based, HEK293 mu-opioid receptor line (AID 449724;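 active = calcium signal rise more than 3 SD above the low-dose agonist control mean, in both duplicate plates and the primary screen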); conditions: Fluo-4 calcium flux, at 10 µM, compound added before EC20 DAMGO stimulus; stronger effect = higher value
compound,measurement,setting,value
Clc1ccccc1CSc1nc2ccncc2[nH]1,outcome,[1],inactive
same,outcome,[2],inactive
same,outcome,[3],inactive
same,outcome,[4],inactive
same,inhibition,[5],99% (active)
same,outcome,[6],inactive
same,outcome,[7],inactive
same,outcome,[8],inactive
same,outcome,[9],inactive
same,outcome,[10],inactive
same,outcome,[11],inactive
same,outcome,[12],inactive
same,outcome,[13],inactive
same,outcome,[14],inactive
same,outcome,[15],inactive
same,outcome,[16],inactive
c1ccc(NC(=NCc2ccco2)c2ccccc2)cc1,outcome,[1],inactive
same,outcome,[2],inactive
same,outcome,[3],inactive
same,outcome,[4],inactive
same,inhibition,[5],94% (active)
same,inhibition,[6],45% (active)
same,outcome,[7],inactive
same,outcome,[8],inactive
same,outcome,[9],inactive
same,outcome,[10],inactive
same,outcome,[11],inactive
same,outcome,[12],inactive
same,outcome,[13],inactive
same,outcome,[14],inactive
same,outcome,[15],inactive
same,outcome,[16],inactive
NS(=O)(=O)c1ccc(Nc2nc(-c3ccc(O)cc3O)cs2)cc1,outcome,[1],inactive
same,outcome,[2],inactive
same,outcome,[3],inactive
same,outcome,[4],inactive
same,inhibition,[5],98% (active)
same,inhibition,[6],47% (active)
same,outcome,[7],inactive
same,outcome,[8],inactive
same,outcome,[9],inactive
same,outcome,[10],inactive
same,outcome,[11],inactive
same,outcome,[12],inactive
same,outcome,[13],inactive
same,outcome,[14],inactive
same,outcome,[15],inactive
same,outcome,[16],inactive
C=CCN(CC(O)c1cccc([N+](=O)[O-])c1)C(C)CCc1ccccc1 (stereo unspecified),outcome,[1],inactive
same,outcome,[2],inactive
same,outcome,[3],inactive
same,outcome,[4],inactive
same,inhibition,[5],79% (active)
same,outcome,[6],inactive
same,outcome,[7],inactive
same,outcome,[8],inactive
same,outcome,[9],inactive
same,outcome,[10],inactive
same,outcome,[11],inactive
same,outcome,[12],inactive
same,inhibition,[13],25.6% (active)
same,outcome,[14],inactive
same,outcome,[15],inactive
same,outcome,[16],inactive
CCCNCc1cc(Br)ccc1OCC(=O)NCCc1ccccc1,outcome,[1],inactive
same,outcome,[2],inactive
same,outcome,[3],inactive
same,outcome,[4],inactive
same,inhibition,[5],99% (active)
same,inhibition,[6],52% (active)
same,outcome,[7],inactive
same,outcome,[8],inactive
same,outcome,[9],inactive
same,outcome,[10],inactive
same,outcome,[11],inactive
same,outcome,[12],inactive
same,outcome,[13],inactive
same,outcome,[14],inactive
same,outcome,[15],inactive
same,outcome,[16],inactive
COc1cc(CNC2CCCC2)c(Br)cc1OC1CCCC1,outcome,[1],inactive
same,outcome,[2],inactive
same,outcome,[3],inactive
same,outcome,[4],inactive
same,inhibition,[5],95% (active)
same,outcome,[6],inactive
same,outcome,[7],inactive
same,outcome,[8],inactive
same,inhibition,[9],53% (active)
same,outcome,[10],inactive
same,outcome,[11],inactive
same,outcome,[12],inactive
same,outcome,[13],inactive
same,outcome,[14],inactive
same,outcome,[15],inactive
same,outcome,[16],inactive
COc1cc(CNCCc2ccc(F)cc2)ccc1OCc1ccc(Cl)nc1,outcome,[1],inactive
same,outcome,[2],inactive
same,outcome,[3],inactive
same,outcome,[4],inactive
same,inhibition,[5],84% (active)
same,outcome,[6],inactive
same,outcome,[7],inactive
same,outcome,[8],inactive
same,inhibition,[9],40.5% (active)
same,outcome,[10],inactive
same,outcome,[11],inactive
same,outcome,[12],inactive
same,outcome,[13],inactive
same,outcome,[14],inactive
same,outcome,[15],inactive
same,outcome,[16],inactive
CCOc1cccc(CNCCO)c1OCc1ccc(Cl)cc1,outcome,[1],inactive
same,outcome,[2],inactive
same,outcome,[3],inactive
same,outcome,[4],inactive
same,inhibition,[5],92% (active)
same,outcome,[6],inactive
same,outcome,[7],inactive
same,outcome,[8],inactive
same,outcome,[9],inactive
same,outcome,[10],inactive
same,outcome,[11],inactive
same,outcome,[12],inactive
same,inhibition,[13],26.5% (active)
same,outcome,[14],inactive
same,outcome,[15],inactive
same,outcome,[16],inactive
Cc1cc(C)c(S(=O)(=O)c2ccccc2C)c(OCC(C)(C)C)n1,outcome,[1],inactive
same,outcome,[2],inactive
same,outcome,[3],inactive
same,outcome,[4],inactive
same,inhibition,[5],91% (active)
same,inhibition,[6],43% (active)
same,outcome,[7],inactive
same,outcome,[8],inactive
same,outcome,[9],inactive
same,outcome,[10],inactive
same,outcome,[11],inactive
same,outcome,[12],inactive
same,inhibition,[13],15.5% (active)
same,outcome,[14],inactive
same,outcome,[15],inactive
same,outcome,[16],inactive
COc1ccc(/C=C/C(=O)Oc2cc(O)cc(O)c2)cc1,outcome,[1],inactive
same,outcome,[2],inactive
same,outcome,[3],inactive
same,outcome,[4],inactive
same,inhibition,[5],96% (active)
same,outcome,[6],inactive
same,outcome,[7],inactive
same,outcome,[8],inactive
same,outcome,[9],inactive
same,outcome,[10],inactive
same,outcome,[11],inactive
same,outcome,[12],inactive
same,inhibition,[13],27.4% (active)
same,outcome,[14],inactive
same,outcome,[15],inactive
same,outcome,[16],inactive
CCCn1c(NC(=O)c2ccc(Cl)c(S(=O)(=O)N3CCCC3)c2)nc2ccccc21,outcome,[1],inactive
same,outcome,[2],inactive
same,potentiation,[3],10% (active)
same,potentiation,[4],24% (active)
same,inhibition,[5],69% (active)
same,outcome,[6],inactive
same,outcome,[7],inactive
same,outcome,[8],inactive
same,outcome,[9],inactive
same,outcome,[10],inactive
same,outcome,[11],inactive
same,outcome,[12],inactive
same,outcome,[13],inactive
same,potentiation,[14],6.75% (active)
same,outcome,[15],inactive
same,outcome,[16],inactive
OCC1(Cc2ccccc2)CCN(Cc2ccc(C(F)(F)F)cc2)CC1,outcome,[1],inactive
same,outcome,[2],inactive
same,outcome,[3],inactive
same,outcome,[4],inactive
same,inhibition,[5],91% (active)
same,outcome,[6],inactive
same,outcome,[7],inactive
same,outcome,[8],inactive
same,outcome,[9],inactive
same,outcome,[10],inactive
same,outcome,[11],inactive
same,outcome,[12],inactive
same,inhibition,[13],23.3% (active)
same,outcome,[14],inactive
same,outcome,[15],inactive
same,outcome,[16],inactive
Cc1ccc(Cn2c(=N)n(CC(O)c3ccco3)c3ccccc32)cc1 (stereo unspecified),outcome,[1],inactive
same,outcome,[2],inactive
same,outcome,[3],inactive
same,outcome,[4],inactive
same,inhibition,[5],94% (active)
same,inhibition,[6],63% (active)
same,outcome,[7],inactive
same,outcome,[8],inactive
same,inhibition,[9],37% (active)
same,outcome,[10],inactive
same,outcome,[11],inactive
same,outcome,[12],inactive
same,inhibition,[13],17.1% (active)
same,outcome,[14],inactive
same,outcome,[15],inactive
same,outcome,[16],inactive
C/C(N)=C(/C#N)C(=O)COC(=O)CC12CC3CC(CC(C3)C1)C2,outcome,[1],inactive
same,outcome,[2],inactive
same,outcome,[3],inactive
same,outcome,[4],inactive
same,inhibition,[5],83% (active)
same,outcome,[6],inactive
same,outcome,[7],inactive
same,outcome,[8],inactive
same,outcome,[9],inactive
same,outcome,[10],inactive
same,outcome,[11],inactive
same,outcome,[12],inactive
same,inhibition,[13],32.2% (active)
same,outcome,[14],inactive
same,outcome,[15],inactive
same,outcome,[16],inactive
N#C/C(=N\Nc1cccc([N+](=O)[O-])c1)C(=O)c1ccc(Br)cc1,outcome,[1],inactive
same,outcome,[2],inactive
same,outcome,[3],inactive
same,outcome,[4],inactive
same,inhibition,[5],98% (active)
same,outcome,[6],inactive
same,outcome,[7],inactive
same,outcome,[8],inactive
same,inhibition,[9],21.5% (active)
same,outcome,[10],inactive
same,outcome,[11],inactive
same,outcome,[12],inactive
same,inhibition,[13],12.4% (active)
same,outcome,[14],inactive
same,outcome,[15],inactive
same,outcome,[16],inactive
CCCCn1c2ccccc2c2nnc(SCCN3CCCCC3)nc21,outcome,[1],inactive
same,outcome,[2],inactive
same,outcome,[3],inactive
same,outcome,[4],inactive
same,inhibition,[5],84% (active)
same,outcome,[6],inactive
same,outcome,[7],inactive
same,outcome,[8],inactive
same,inhibition,[9],44.5% (active)
same,outcome,[10],inactive
same,outcome,[11],inactive
same,outcome,[12],inactive
same,inhibition,[13],31.3% (active)
same,outcome,[14],inactive
same,outcome,[15],inactive
same,outcome,[16],inactive
